MazEF act = MazEF (E. coli) toxin RNase activation; P0AE70; activation, % at 20 µM; FAM/BHQ RNA-DNA oligo cleavage fluorescence, 5 h; hit rate 0.32% among 350,000; in the data active = activation above about 50%
Target sequence (P0AE70 whole entry, looked up): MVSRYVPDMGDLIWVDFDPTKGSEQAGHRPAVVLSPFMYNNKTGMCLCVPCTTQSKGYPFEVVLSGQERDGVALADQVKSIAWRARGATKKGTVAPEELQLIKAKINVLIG
BoNT-A LC inh2 = blocks Botulinum neurotoxin A light chain protease; multiplex microsphere protease substrate cleavage, flow cytometry; inhibition, % at 10 µM; hit rate 0.17% among 360,000; note: plate controls were buffer without enzyme for full effect and enzyme alone for no effect
Autofluor counter = compound fluorescence in toxin protease inhibitor counterscreen; AID 624483; hit rate 3.1% among 360,000; fluorescence intensity (no concentration beside the values); compound autofluorescence counterscreen, microsphere flow cytometry; hits give high values; in the data active = fluorescence intensity above about 16000; inconclusive = no clear call, values can overlap the other calls
Anthrax LF inh2 = blocks Bacillus anthracis lethal factor protease | P15917 | multiplex microsphere protease cleavage assay, LF | inhibition, % at 10 µM | hit rate 0.12% among 360,000 | AID 588501; note: plate controls were buffer without enzyme for full effect and enzyme alone for no effect
BoNT F protease = blocks Botulinum neurotoxin F light chain protease; Multiplex microsphere protease cleavage assay, flow cytometry; inhibition, % at 10 µM; hit rate 0.22% among 360,000; AID 588497; in the data active = inhibition above about 35%, passing the limit was not always enough; inconclusive = no clear call, values can overlap the other calls; note: plate controls were buffer without enzyme for full effect and enzyme alone for no effect
Numbers without * were called inactive; ? = inconclusive; / = not tested or not shown. Sampled rows, rich in hits. Any-hit rate of the full collection: about 3.6%. Cut-off read from the data, not from the text of the source, unless noted: active = inhibition above about 30%; inconclusive = no clear call, values can overlap the other calls; inactive = below that.

SMILES | MazEF act | BoNT-A LC inh2 | Autofluor counter | Anthrax LF inh2 | BoNT F protease
CN(C)S(=O)(=O)N1CCN(S(=O)(=O)c2ccccc2)CC1 | 3 | 0 | 20194* | -7 | 2
Cc1cc(Br)ccc1NC(=O)CN(C)C(=O)c1ccccc1OCc1c(C)noc1C | 6 | 0 | 4062 | -2 | 0
CC1(C(=O)Nc2ccc(F)cc2F)CCN1C(=O)CCC1CCCC1 (configuration not stated) | / | 0 | 3651 | -5 | -4
S=C(Nc1ccc2nc(-c3ccccn3)c(-c3ccccn3)nc2c1)N1CCCCCC1 | -51 | 20 | 2061 | 10 | 5
CCOC(=O)C(C)Sc1cc(CS(=O)(=O)c2ccccc2)nc(-c2ccccc2)n1 (configuration not stated) | -7 | ? | 20917* | -3 | 6
CC(=O)NNC(=O)CCC(=O)Nc1ccccc1 | 2 | -1 | 11331 | -1 | -9
CNC(=S)NNC(=O)c1cccn(Cc2ccc(Cl)c(Cl)c2)c1=O | 6 | 1 | 22977* | 0 | -2
CCc1nnc(SCC(=O)N2CCCC(N3CCN(c4ccccc4C)CC3)C2)o1 (configuration not stated) | 6 | 2 | 5088 | 1 | -2
CC(=O)NCCn1c(SCc2cccc([N+](=O)[O-])c2)nc2ccccc2c1=O | -1 | 0 | 5116 | -1 | 2
Cc1cccc(-c2noc(CCC(=O)N3CCN(c4cc(C)ccc4C)CC3)n2)c1 | 6 | 0 | 3651 | 0 | -2
COc1ccc(N2CCN(C(=O)CSc3nnc(-c4cc5ccccc5cc4O)n3C)CC2)cc1 | -7 | 17 | 16210* | -11 | -15
Nn1c(SC/C=C/c2ccccc2)nnc1-c1cccnc1 | 6 | 3 | 21822* | -3 | 4
Cc1ccc(CNC(=O)C2CCC(=O)N2CCc2ccccc2)cc1 (configuration not stated) | -3 | 0 | 20485* | -8 | 1
O=C(NCCN1CCOCC1)c1cc2sccc2n1Cc1ccc(Cl)cc1 | -3 | 0 | 16131* | -3 | -1
O=[N+]([O-])c1cccc(-c2nc(-c3ccccc3)c(-c3cccs3)[nH]2)c1 | 20 | 0 | 2499 | -4 | -1
COc1ccc(C2CC(=O)N3C(=C2C#N)SCC3(O)c2ccccc2)cc1 (configuration not stated) | -8 | 3 | 19377* | -4 | 2
CC(=O)Nc1ccc(NS(=O)(=O)C(F)(F)F)cc1 | -8 | ? | 19728* | 1 | 0
CCCCOc1cccc(C(=O)Nc2ccc(S(=O)(=O)Nc3cc(C)on3)cc2)c1 | 0 | -5 | 3872 | 8 | -22
O=C(c1ccco1)N1CCN(C2CC(=O)N(c3ccc4c(c3)OCO4)C2=O)CC1 (configuration not stated) | 3 | 0 | 22383* | -2 | -1
COc1ccc(-c2nc3nc(C)c(Cc4ccccc4)c(=O)n3[nH]2)cc1 | -4 | 0 | 22311* | -1 | 0
CCCS(=O)(=O)NC(=O)C1(C)CCCN(C(=O)c2ccc(F)c(Cl)c2)C1 (configuration not stated) | / | 0 | 3818 | 6 | 0
COc1ccc(-c2nc3cc(C)c(Br)c(C)n3c2CC(C)(C)C)cc1OC | / | 0 | 5845 | 0 | -4
CC(=O)c1nn(-c2ccccc2)cc1C(=O)c1cccc(Br)c1 | -9 | 0 | 1907 | -1 | 2
Cc1cc(C(=O)Nc2ccccc2C(F)(F)F)no1 | -7 | ? | 24116* | -1 | 0
C=CCNC(=S)NNC(=O)c1ccco1 | 1 | 0 | 4304 | -5 | -2
SMILES | MazEF act | BoNT-A LC inh2 | Autofluor counter | Anthrax LF inh2 | BoNT F protease
CCOC(=O)c1ccccc1NC(=O)c1cccs1 | -1 | -2 | 17478* | -6 | -5
O=C(NCc1ccc(F)cc1)c1cc(-c2cccs2)on1 | -1 | 2 | 10320 | 0 | 0
O=C1C(=O)N(CCCn2ccnc2)C(c2cccnc2)/C1=C(/O)c1ccc(F)cc1 (configuration not stated) | -3 | 0 | 23173* | 2 | -1
CCC(CC)C(=O)Nc1cccc(C(=O)Nc2ccc(S(N)(=O)=O)cc2)c1 | 3 | -1 | 3823 | -6 | -5
COc1cc(NC(=O)C2CC(c3cccc(OC)c3OC)=NO2)cc(OC)c1OC (configuration not stated) | 0 | 3 | 22158* | -2 | 2
CCc1nnc(NC(=O)CSc2nnc(-c3ccccc3O)n2CC)s1 | -3 | -4 | 25104* | 0 | -3
C=CCn1c(O)c(N=NC(=S)Nc2ccc(OC)c(Cl)c2)c2ccccc21 | -3 | 29 | 8602 | 30* | 6
CCc1ccccc1NC(=O)CNC(=O)CNC(=O)c1cccs1 | -7 | 0 | 6422 | -1 | -1
COc1ccc(C2C(=O)N(C3CCCCC3)CC(=O)N2CCc2ccccc2)cc1OC (configuration not stated) | -1 | -3 | 21105* | -1 | -5
Cc1ccc(NC(=O)CN2C(=O)NC(C)(CC(C)C)C2=O)cc1F (configuration not stated) | 2 | 0 | 3466 | 0 | 6
NC(=O)c1cccc(-c2ccnc3c2CC(C(=O)NCc2ccccc2)O3)c1 (configuration not stated) | / | -1 | 4495 | -2 | -6
Cc1ccc(N2CC(C(=O)Nc3ccccc3C(=O)NC3CCCCC3)CC2=O)cc1C (configuration not stated) | -12 | ? | 22887* | 0 | -4
CCOc1cccc(-c2nnc(SCC(=O)Nc3cccc(OC)c3)n2N)c1 | 9 | 1 | 21734* | -3 | 2
COCCN1Cc2cccc(C(=O)Nc3cccc(OC)c3)c2C1=O | 8 | -1 | 3649 | -8 | -3
Cc1oc(=O)cc(OCc2ccccc2)c1C | 29 | -1 | 4220 | 2 | -9
COc1ccc(CN2CC(=O)N3[C@H]4c5ccccc5OC[C@@H]4[C@H](c4ccccc4)[C@]3(C)C2=O)cc1 | 52* | 0 | 3848 | 1 | -2
C=CCn1c(-c2cccc3ccccc23)n[nH]c1=S | 10 | -2 | 21011* | -3 | -4
COC(=O)CSc1nnc(-c2ccc(S(=O)(=O)NCc3ccccc3Cl)cc2)o1 | -2 | 1 | 21867* | 0 | 1
Cc1ccc(-n2c(N)c(C(=O)N3CCN(C)CC3)sc2=S)cc1 | 7 | -1 | 21266* | -3 | -2
CCOC(=O)CSc1nc(N)c(C#N)c(CC(C)C)c1C#N | -6 | ? | 21729* | -2 | 1
CCOc1ccc(CN(C)Cc2cc(=O)oc3c(C)c(C)ccc23)cc1OC | -1 | -1 | 3912 | -3 | -7
O=C(c1ccccc1F)N(Cc1cccnc1)Cc1cc2cc3c(cc2[nH]c1=O)OCCO3 | -4 | -1 | 4208 | 0 | -13
c1ccc(Cn2nnc3c(N4CCN(Cc5ccc6c(c5)OCO6)CC4)ncnc32)cc1 | -3 | -1 | 24167* | -1 | -4
COc1ccc(/C=C/C(=O)N(C)C2(C)CCS(=O)(=O)C2)cc1 (configuration not stated) | 0 | -2 | 6176 | 1 | -16
C#CCOCCOCCOCCNc1nc(N2CCN(C(=O)Cn3cc(CCO)nn3)CC2)nc(N2CCN(C(=O)Cn3cc(CCO)nn3)CC2)n1 | -3 | 0 | 4004 | -4 | -17

Bioassay records: PubChem BioAssay, several laboratories
